Assay results: the supplement of paper PMC10849652
Of roughly 7,900 targets only a part is listed; those with a hit were picked by preference. About 0.6% of all pairs of compound and target were hits. Unmarked numbers belong to inactive results.

Experiments:
Experiment in all cases: log2 fold change, soluble protein after heating vs DMSO (PISA); higher = thermal stabilisation; K562 cells, 10 uM, 30 min; active = over 0.2 and 3.5 SD of the protein, either way, in both replicates (recomputed)
[1] = compound: NC(=O)Nc1cc(-c2cccc(F)c2)sc1C(=O)N[C@H]1CCCNC1
In short: (§1)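 Quantification of soluble protein used TMTpro 16plex LC-MS/MS, with channel sums equalised. Samples were the supernatant after 21,000xg for 90 min of pooled aliquots from K562 cells (2×10^6 cells/mL) treated with 10 μM compound for 30 min, heated for 3 min over 48°C-58°C, and extracted in PBS with 0.5% NP-40 at 4°C. Values, from duplicates, describe thermal stability against control samples on a log2 fold-change scale.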

[2] = compound: NC(=O)c1cnc(N[C@@H]2CCCC[C@@H]2N)nc1Nc1cccc(-n2nccn2)c1
In short: as §1

[3] = compound: NC1(c2ccc(-c3nc4ccn5c(=O)[nH]nc5c4cc3-c3ccccc3)cc2)CCC1
In short: as §1

[4] = compound: NCC(=O)Nc1ccc(-n2nc(C(F)(F)F)cc2-c2ccc3c(ccc4ccccc43)c2)cc1
In short: as §1

entinostat = compound: Nc1ccccc1NC(=O)c1ccc(CNC(=O)OCc2cccnc2)cc1 [entinostat]
In short: as §1

vorinostat = compound: O=C(CCCCCCC(=O)Nc1ccccc1)NO [vorinostat]
In short: as §1

citarinostat = compound: O=C(CCCCCCNC(=O)c1cnc(N(c2ccccc2)c2ccccc2Cl)nc1)NO [citarinostat]
In short: as §1

silmitasertib = compound: O=C(O)c1ccc2c(c1)nc(Nc1cccc(Cl)c1)c1ccncc12 [silmitasertib]
In short: as §1

[5] = compound: O=C1NC(=O)C(c2cnc3ccccn23)=C1c1cn2c3c(cc(F)cc13)CN(C(=O)N1CCCCC1)CC2
In short: as §1

[6] = compound: c1cc(OCCN2CCCCC2)cc(-c2n[nH]c3ccc(-c4nnc[nH]4)cc23)c1
In short: as §1

UniProt Q9NX61, sequence (Q9NX61 whole entry, looked up): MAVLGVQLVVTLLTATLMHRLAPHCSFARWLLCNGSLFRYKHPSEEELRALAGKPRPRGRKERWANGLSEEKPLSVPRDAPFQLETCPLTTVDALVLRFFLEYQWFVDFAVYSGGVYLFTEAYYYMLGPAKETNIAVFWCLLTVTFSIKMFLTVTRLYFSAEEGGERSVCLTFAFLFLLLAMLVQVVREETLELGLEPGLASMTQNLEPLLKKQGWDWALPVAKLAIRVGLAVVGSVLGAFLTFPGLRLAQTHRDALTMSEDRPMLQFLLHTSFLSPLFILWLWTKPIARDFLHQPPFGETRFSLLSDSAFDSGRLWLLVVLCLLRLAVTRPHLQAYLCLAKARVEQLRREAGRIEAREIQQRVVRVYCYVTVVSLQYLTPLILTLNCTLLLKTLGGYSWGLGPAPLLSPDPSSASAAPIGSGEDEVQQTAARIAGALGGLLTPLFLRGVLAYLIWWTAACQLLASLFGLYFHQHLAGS
UniProt P61960, sequence (P61960 whole entry, looked up): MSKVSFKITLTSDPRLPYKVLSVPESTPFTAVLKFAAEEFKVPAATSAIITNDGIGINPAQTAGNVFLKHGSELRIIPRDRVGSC
UniProt Q96QU8, sequence (Q96QU8 whole entry, looked up): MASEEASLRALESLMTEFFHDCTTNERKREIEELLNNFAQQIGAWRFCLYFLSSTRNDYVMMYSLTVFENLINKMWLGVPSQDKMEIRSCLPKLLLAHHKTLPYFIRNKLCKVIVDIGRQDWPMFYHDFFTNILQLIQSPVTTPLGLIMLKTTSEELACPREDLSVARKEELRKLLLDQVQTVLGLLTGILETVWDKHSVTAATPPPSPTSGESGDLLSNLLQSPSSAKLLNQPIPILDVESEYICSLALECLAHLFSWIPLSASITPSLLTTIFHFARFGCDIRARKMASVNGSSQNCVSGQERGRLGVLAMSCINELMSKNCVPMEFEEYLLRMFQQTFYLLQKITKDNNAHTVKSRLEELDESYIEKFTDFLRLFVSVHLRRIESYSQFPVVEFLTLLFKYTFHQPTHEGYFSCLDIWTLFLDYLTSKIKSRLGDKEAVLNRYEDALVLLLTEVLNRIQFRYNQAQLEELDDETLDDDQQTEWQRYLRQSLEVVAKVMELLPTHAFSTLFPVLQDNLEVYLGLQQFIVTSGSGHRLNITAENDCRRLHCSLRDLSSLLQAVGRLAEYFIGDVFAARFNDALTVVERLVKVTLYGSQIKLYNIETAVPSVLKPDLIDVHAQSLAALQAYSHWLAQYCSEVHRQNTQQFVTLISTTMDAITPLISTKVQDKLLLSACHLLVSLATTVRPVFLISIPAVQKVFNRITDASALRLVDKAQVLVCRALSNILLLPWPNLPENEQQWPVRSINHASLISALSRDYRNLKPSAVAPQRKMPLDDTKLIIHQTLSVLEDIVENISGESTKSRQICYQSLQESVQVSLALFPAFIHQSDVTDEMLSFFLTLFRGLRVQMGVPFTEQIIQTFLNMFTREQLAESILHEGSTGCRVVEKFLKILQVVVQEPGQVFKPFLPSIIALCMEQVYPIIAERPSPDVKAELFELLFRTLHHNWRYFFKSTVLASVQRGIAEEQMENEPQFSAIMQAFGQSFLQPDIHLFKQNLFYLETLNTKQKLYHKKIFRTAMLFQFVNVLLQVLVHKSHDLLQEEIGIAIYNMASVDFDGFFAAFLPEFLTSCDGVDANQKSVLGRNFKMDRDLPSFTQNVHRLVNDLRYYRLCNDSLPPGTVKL
UniProt P02585, sequence (P02585 whole entry, looked up): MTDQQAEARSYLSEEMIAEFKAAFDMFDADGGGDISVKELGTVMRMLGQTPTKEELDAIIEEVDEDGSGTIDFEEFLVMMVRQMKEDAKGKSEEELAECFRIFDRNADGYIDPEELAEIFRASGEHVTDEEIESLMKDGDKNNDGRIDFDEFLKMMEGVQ
UniProt P11388, sequence (P11388 whole entry, looked up): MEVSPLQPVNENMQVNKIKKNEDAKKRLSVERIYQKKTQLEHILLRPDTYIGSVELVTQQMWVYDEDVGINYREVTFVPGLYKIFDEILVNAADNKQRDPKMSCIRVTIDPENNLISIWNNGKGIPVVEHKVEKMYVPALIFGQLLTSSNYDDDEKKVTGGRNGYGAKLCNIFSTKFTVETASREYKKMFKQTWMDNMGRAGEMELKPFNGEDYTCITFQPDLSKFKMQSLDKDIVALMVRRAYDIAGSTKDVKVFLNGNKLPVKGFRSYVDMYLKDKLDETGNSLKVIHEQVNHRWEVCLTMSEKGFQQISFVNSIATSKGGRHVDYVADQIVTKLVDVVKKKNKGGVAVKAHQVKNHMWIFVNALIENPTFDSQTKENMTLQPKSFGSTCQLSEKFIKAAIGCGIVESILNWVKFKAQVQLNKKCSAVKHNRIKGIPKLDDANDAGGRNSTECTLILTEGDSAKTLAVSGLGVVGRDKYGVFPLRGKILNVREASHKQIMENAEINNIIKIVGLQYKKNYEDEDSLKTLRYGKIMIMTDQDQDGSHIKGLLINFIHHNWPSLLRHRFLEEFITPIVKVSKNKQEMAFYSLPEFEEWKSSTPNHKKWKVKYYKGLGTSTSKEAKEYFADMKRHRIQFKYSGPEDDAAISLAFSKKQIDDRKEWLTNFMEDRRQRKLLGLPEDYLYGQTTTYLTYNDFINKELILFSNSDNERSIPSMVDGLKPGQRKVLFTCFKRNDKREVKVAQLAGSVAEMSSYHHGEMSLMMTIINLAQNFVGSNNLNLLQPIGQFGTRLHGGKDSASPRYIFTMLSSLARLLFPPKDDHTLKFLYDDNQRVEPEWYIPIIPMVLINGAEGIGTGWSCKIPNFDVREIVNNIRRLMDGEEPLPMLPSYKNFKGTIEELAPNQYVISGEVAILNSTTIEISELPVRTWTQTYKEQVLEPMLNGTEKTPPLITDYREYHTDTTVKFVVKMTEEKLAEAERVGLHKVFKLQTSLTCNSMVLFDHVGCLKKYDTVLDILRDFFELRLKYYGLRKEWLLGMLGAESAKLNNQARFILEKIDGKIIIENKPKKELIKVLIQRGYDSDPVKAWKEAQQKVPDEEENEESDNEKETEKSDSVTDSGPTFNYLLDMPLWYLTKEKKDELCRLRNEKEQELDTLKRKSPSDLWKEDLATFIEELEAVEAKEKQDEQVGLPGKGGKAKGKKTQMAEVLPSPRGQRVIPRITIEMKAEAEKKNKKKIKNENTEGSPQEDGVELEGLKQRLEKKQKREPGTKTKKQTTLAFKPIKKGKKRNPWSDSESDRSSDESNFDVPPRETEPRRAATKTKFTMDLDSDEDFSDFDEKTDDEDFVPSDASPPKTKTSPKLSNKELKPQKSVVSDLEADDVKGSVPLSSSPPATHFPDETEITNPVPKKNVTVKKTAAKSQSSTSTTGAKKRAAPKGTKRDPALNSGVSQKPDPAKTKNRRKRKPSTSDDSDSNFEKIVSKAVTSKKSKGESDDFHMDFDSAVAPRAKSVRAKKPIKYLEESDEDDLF
UniProt Q8IY95, sequence (Q8IY95 whole entry, looked up): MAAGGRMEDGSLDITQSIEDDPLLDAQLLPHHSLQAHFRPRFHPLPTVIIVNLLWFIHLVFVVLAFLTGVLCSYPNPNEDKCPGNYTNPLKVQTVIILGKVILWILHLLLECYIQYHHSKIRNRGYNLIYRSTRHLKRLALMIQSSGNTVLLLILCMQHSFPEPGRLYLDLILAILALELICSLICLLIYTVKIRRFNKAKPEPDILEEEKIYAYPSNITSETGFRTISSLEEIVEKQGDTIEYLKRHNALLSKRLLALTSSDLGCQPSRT
UniProt O60701, sequence (O60701 whole entry, looked up): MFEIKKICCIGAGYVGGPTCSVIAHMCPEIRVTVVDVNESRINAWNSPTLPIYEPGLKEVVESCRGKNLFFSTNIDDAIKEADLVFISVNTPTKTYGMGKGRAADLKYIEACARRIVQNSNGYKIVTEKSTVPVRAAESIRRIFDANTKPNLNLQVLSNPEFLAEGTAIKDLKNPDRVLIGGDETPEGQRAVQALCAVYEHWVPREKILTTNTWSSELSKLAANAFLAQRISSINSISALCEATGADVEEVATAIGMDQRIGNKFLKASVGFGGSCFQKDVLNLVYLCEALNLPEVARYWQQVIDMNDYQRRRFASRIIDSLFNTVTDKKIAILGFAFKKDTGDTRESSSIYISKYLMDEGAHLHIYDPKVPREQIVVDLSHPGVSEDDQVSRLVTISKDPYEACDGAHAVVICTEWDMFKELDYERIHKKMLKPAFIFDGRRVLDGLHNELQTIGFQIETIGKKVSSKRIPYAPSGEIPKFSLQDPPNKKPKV
UniProt Q96HV5, sequence (Q96HV5 whole entry, looked up): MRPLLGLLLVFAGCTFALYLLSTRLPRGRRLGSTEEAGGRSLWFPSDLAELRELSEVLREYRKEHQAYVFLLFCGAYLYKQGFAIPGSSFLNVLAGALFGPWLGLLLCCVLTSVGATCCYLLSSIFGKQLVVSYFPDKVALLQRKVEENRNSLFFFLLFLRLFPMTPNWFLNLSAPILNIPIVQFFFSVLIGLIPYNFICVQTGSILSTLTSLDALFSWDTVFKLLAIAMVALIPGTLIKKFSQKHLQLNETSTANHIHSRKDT
UniProt Q96FX7, sequence (Q96FX7 whole entry, looked up): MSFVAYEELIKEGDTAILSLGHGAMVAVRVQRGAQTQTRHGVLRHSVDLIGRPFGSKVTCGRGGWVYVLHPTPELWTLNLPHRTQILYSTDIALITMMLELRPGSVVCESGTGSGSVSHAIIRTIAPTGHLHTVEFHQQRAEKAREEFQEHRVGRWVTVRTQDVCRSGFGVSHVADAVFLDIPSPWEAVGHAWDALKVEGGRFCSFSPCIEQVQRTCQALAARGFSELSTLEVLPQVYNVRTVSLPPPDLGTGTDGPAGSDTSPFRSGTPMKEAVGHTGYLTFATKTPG
UniProt Q7Z7N9, sequence (Q7Z7N9 whole entry, looked up): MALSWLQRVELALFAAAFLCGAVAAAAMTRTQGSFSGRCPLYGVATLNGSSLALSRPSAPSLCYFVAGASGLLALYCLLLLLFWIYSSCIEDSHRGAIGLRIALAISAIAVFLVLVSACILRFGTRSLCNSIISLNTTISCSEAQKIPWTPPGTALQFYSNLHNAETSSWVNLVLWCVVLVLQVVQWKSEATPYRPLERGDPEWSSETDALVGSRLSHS

Target | log2 fold change [1] | log2 fold change [2] | log2 fold change [3] | log2 fold change [4] | log2 fold change (entinostat) | log2 fold change (vorinostat) | log2 fold change (citarinostat) | log2 fold change (silmitasertib) | log2 fold change [5] | log2 fold change [6]
TMEM161A (UniProt Q9NX61) | 0.043 | 0.012 | -0.132 | -0.101 | 0.049 | 0.006 | 0.083 | -0.023 | -0.009 | -0.098
XPO1 (UniProt O14980) | 0.034 | -0.056 | -0.249 (active) | -0.026 | 0.082 | 0.052 | 0.092 | 0.025 | 0.009 | -0.054
XPO6 (UniProt Q96QU8) | 0.068 | -0.103 | -0.154 | -0.118 | 0.025 | 0.048 | 0.085 | 0.01 | 0.099 | -0.038
USP14 (UniProt P54578) | -0.008 | -0.006 | -0.161 | -0.057 | 0.025 | -0.03 | 0.051 | 0.007 | -0.029 | 0.005
WASHC5 (UniProt Q12768) | 0 | -0.011 | -0.232 (active) | -0.047 | 0.04 | 0.022 | 0.074 | 0.045 | 0.038 | -0.012
TMEM263 (UniProt Q8WUH6) | -0.044 | -0.335 | -0.389 | -0.299 | 0.123 | 0.058 | 0.068 | 0.057 | -0.08 | -0.037
TOP2A isoform 4 (UniProt P11388) | 0.159 | 0.058 | 0.307 | 0.19 | -0.042 | 0.034 | -0.112 | 0.255 | 0.296 | -0.205
TMEM87B (UniProt Q96K49) | -0.098 | -0.062 | -0.266 | -0.1 | 0.135 | 0.057 | 0.021 | 0.096 | -0.032 | -0.117
WDR46 (UniProt O15213) | 0.098 | 0.083 | 0.253 | 0.177 | -0.027 | -0.042 | -0.139 | 0.173 | 0.257 | -0.143
TRAPPC6B (UniProt Q86SZ2) | 0.025 | 0.016 | -0.025 | 0.007 | 0.066 | 0.013 | 0.046 | 0.001 | 0.143 | -0.058
VTI1A (UniProt Q96AJ9) | -0.07 | 0.014 | -0.125 | -0.014 | -0.009 | 0.028 | -0.016 | 0.051 | -0.01 | -0.039
WDR61 (UniProt Q9GZS3) | -0.013 | -0.058 | -0.102 | -0.069 | -0.052 | 0 | 0.028 | -0.005 | -0.045 | -0.057
WAPL isoform 3 (UniProt Q7Z5K2) | -0.009 | -0.033 | -0.423 (active) | -0.066 | 0.01 | 0.082 | 0.198 | 0.067 | -0.148 | 0.078
TRMT61A (UniProt Q96FX7) | 0.027 | 0.017 | 0.17 | 0.101 | -0.029 | 0.03 | 0.005 | 0.099 | 0.293 | -0.146
UBA6 | -0.048 | -0.065 | -0.14 | -0.047 | 0.05 | 0.011 | 0.052 | -0.004 | -0.046 | -0.004
TMEM173 (UniProt Q86WV6) | 0.002 | -0.041 | -0.078 | -0.06 | 0.032 | -0.09 | -0.028 | -0.041 | 0.035 | 0.006
TMEM120A (UniProt Q9BXJ8) | 0.229 | 0.089 | 0.058 | 0.091 | 0.002 | 0.1 | 0.252 | -0.124 | 0.185 | 0.082
UBAP2L isoform 5 (UniProt Q14157) | 0.017 | -0.004 | -0.013 | 0.001 | -0.016 | -0.016 | 0.013 | -0.007 | -0.029 | 0.023
VPS33A (UniProt Q96AX1) | 0.012 | -0.121 | -0.191 | -0.084 | 0.05 | 0.051 | 0.063 | 0.019 | 0.029 | -0.059
WBP4 (UniProt O75554) | 0.28 (active) | 0.079 | 0.006 | 0.111 | 0.058 | 0.098 | 0.055 | -0.026 | 0 | -0.007
UBAP1 isoform 4 (UniProt Q9NZ09) | -0.035 | -0.005 | -0.052 | 0.002 | -0.027 | -0.019 | 0.193 | 0.064 | -0.032 | -0.049
VPS18 (UniProt Q9P253) | 0.019 | -0.13 | -0.216 | 0.079 | 0.08 | 0.089 | 0.009 | 0.005 | 0.023 | 0.005
TMEM192 (UniProt Q8IY95) | 0 | -0.01 | -0.374 (active) | 0.01 | -0.017 | -0.061 | -0.02 | 0.037 | 0.03 | -0.005
UXT isoform 2 (UniProt Q9UBK9) | -0.041 | -0.067 | -0.108 | -0.011 | 0.004 | 0.047 | 0.129 | -0.033 | -0.051 | 0.007
WDR4 (UniProt P57081) | -0.094 | 0.021 | -0.089 | -0.003 | -0.04 | -0.009 | 0.046 | -0.038 | -0.161 | -0.011
TMEM179B (UniProt Q7Z7N9) | -0.235 | 0.079 | -0.255 |  | 0.04 | -0.156 | -0.019 | -0.043 | -0.173 | -0.112
TMEM41A (UniProt Q96HV5) | -0.005 | -0.053 | 0.002 | -0.066 | -0.027 | 0.09 | 0.04 | -0.015 | -0.018 | -0.059
UFM1 (UniProt P61960) | 0.045 | -0.135 | -0.073 | -0.056 | 0.004 |  | 0.056 | -0.033 | -0.083 | 0.015
TNNC2 (UniProt P02585) | -0.003 | 0.006 | -0.028 | 0.028 | -0.025 | -0.101 | 0.048 | -0.026 | -0.033 | -0.003
UGDH (UniProt O60701) | -0.062 | -0.124 | -0.033 | -0.095 | 0.064 | -0.027 | 0.145 | -0.102 | -0.31 (active) | 0
